JMJD2A Tudor inh: qHTS Assay for Inhibitors of JMJD2A-Tudor Domain; Lysine-specific demethylase 4A (Homo sapiens), O75164; AlphaScreen JMJD2A-Tudor / H3K4me3 peptide binding; Potency, µM (top dose mostly 114 µM), hits mostly inhibitors; 390,000 tested, 4.4% active; also: nearly all actives have a fitted effect of over 50% in size
BAZ2B inh: qHTS Assay for Inhibitors of BAZ2B; Potency, µM (titrated, usually from 114 µM), most hits filed as inhibitors; AlphaScreen BAZ2B-H3K14Ac peptide displacement; 360,000 tested, 4.4% active; Bromodomain adjacent to zinc finger domain protein 2B (Homo sapiens), Q9UIF8; also: nearly all actives have a fitted effect of over 60% in size
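BAZ2B (50 nM) with biotin-H3(5-23)K14Ac peptide (50 nM) in PBS pH 7.4, 0.01% Tween-20, preformed 30 min, then compound 30 min at room temperature; top concentration 110uM. AlphaScreen streptavidin donor/nickel chelate acceptor beads (10 ug/mL final), 20 min dark, signal read.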
HP1b binding inh: HTS for Inhibitors of HP1-beta Chromodomain Interactions with Methylated Histone Tails | AID 540317, 2011 | Potency, µM (series often up to 114 µM), actives largely listed as inhibitors | AlphaScreen HP1-beta / biotin-H3K9me3 peptide binding | 390,000 tested, 0.56% active; also: nearly all actives have a fitted effect of over 70% in size
Target sequence (P83916 whole entry, looked up): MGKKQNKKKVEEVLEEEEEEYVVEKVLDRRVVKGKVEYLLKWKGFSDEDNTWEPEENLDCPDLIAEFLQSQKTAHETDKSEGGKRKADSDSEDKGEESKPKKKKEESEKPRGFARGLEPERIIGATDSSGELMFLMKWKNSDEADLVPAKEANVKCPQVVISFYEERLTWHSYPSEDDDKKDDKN
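AlphaScreen: HP1-beta (50 nM) preformed 30 min with biotin-H3(1-18)K9me3 peptide (50 nM) in PBS pH 7.4, 0.01% Tween-20. Compound added for 30 min at RT, then streptavidin donor/nickel chelate acceptor beads (10 ug/mL) for 30 min.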
G9a inh-1: qHTS Assay for Inhibitors of Histone Lysine Methyltransferase G9a; G9a H3K9 monomethylation, AlphaScreen, 2 h; Histone-lysine N-methyltransferase EHMT2 (Homo sapiens), Q96KQ7; Potency, µM (series often up to 102 µM), actives largely listed as inhibitors; 350,000 tested, 8.8% active; AID 504332, 2011; also: nearly all actives have a fitted effect of over 75% in size
Target sequence (Q96KQ7 913-1193 limits assumed): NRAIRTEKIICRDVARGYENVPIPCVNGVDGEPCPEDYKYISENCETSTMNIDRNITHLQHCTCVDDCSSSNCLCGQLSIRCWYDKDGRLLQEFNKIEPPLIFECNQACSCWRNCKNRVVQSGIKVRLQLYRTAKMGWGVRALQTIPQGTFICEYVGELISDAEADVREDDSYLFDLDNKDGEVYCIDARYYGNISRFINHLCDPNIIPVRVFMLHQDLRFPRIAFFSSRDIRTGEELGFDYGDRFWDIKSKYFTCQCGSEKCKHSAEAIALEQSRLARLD
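AlphaScreen detection with an anti-monomethyl H3K9 antibody quantified product after a 2 h room-temperature reaction containing 500 nM biotinylated H3K9 peptide, 20 µM SAM and 20 nM enzyme, which had been preincubated 15 min with compound.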
Sfp PPTase inh: qHTS Assay for Inhibitors of Bacillus subtilis Sfp phosphopantetheinyl transferase (PPTase). 4'-phosphopantetheinyl transferase ffp (Bacillus subtilis), Q9F4F7. 310,000 tested, 3.5% active. Biochemical Sfp PPTase activity, qHTS. Potency, µM, actives largely listed as inhibitors;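 also: the enzyme is Sfp with the accession as filed and its product quenches rhodamine fluorescence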
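Reaction rates are the 30-min fluorescence difference (ex 525, em 598 nm) in wells containing 15 nM Sfp, 5 uM rhodamine-CoA and 12.5 uM BHQ-2-YbbR at pH 7.6 with 10 mM MgCl2.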
JMJD2E inh: Confirmation qHTS Assay for Inhibitors of Human Jumonji Domain Containing 2E (JMJD2E); 140 tested, 93% active; Potency, µM (highest dose often 56.8 µM), usual class: inhibitors; shares compounds with JMJD2A Tudor inh; Recombinant JMJD2E, FDH-coupled NADH fluorescence (FDH is formaldehyde dehydrogenase)
FDH inh: Counterscreen for JMJD2E Inhibitors: qHTS Assay for Inhibitors of Formaldehyde Dehydrogenase (FDH); shares compounds with JMJD2A Tudor inh; 140 tested, 10% active; Potency, µM (top dose mostly 56.7 µM), actives largely listed as inhibitors; FDH enzyme assay, NADH fluorescence kinetic; AID 2680, 2010
G9a inh-2: qHTS Assay for Inhibitors of Histone Lysine Methyltransferase G9a: Hit Confirmation; shares compounds with JMJD2A Tudor inh; G9a H3K9 monomethylation, AlphaScreen, 2 h; Potency, µM, most hits filed as inhibitors; 370 tested, 89% active; AID 588344, 2011; also: nearly all actives have a fitted effect of over 65% in size
Hits are given with their value; [ ] = another dose, or the depositor's remark. Hits are enriched below; roughly 12% of the tested compounds scored in any of these assays. Calls follow the shape of the dose curve; as a rule, active = well fitted curve in the direction sought with a large enough effect; inconclusive = small, poorly fitted or top-dose-only effect, or another doubt; inactive = no such curve, though single readings can be large; an effect the other way counts as inactive or inconclusive.

CCCn1cnc2cc(NCc3ccc(OC)cc3OC)ccc21 was read as JMJD2A Tudor inh inconclusive, BAZ2B inh 40µM, HP1b binding inh inactive, G9a inh-1 2.8µM and G9a inh-2 5.8.
`Fc1cccc(Cl)c1CNc1ccc(N2CCCC2)cc1` gave JMJD2A Tudor inh 20µM, BAZ2B inh 12.6µM, HP1b binding inh 25.1µM, G9a inh-1 1.78µM, Sfp PPTase inh inconclusive and G9a inh-2 5.64.
CC(C)(C)C1=Nn2c(nnc2-c2ccccn2)SC1 was read as JMJD2A Tudor inh 7.94µM, BAZ2B inh 20µM, HP1b binding inh inconclusive, G9a inh-1 inconclusive, Sfp PPTase inh 56.2µM and G9a inh-2 1.78.
For O=c1cc(-c2ccc(O)cc2)oc2c(-c3c(O)cc(O)c4c(=O)cc(-c5ccc(O)cc5)oc34)c(O)cc(O)c12 the results were JMJD2A Tudor inh inactive and HP1b binding inh inactive.
CN=C(N)NC(=O)Nc1c(C)cccc1C was read as JMJD2A Tudor inh inactive, BAZ2B inh inactive, HP1b binding inh inactive, G9a inh-1 inactive and Sfp PPTase inh inactive.
`NC(=O)c1ccsc1NC(=O)COC(=O)/C=C/c1ccccc1` gave JMJD2A Tudor inh inactive, BAZ2B inh inactive, HP1b binding inh inactive and G9a inh-1 inactive.
`CN(C)c1ccc(C(c2nnnn2CCOC(=O)Nc2ccc(Cl)cc2)N2CCOCC2)cc1` (stereo not given) gave JMJD2A Tudor inh inconclusive, BAZ2B inh 44.7µM, HP1b binding inh inconclusive, G9a inh-1 inconclusive, Sfp PPTase inh inactive and G9a inh-2 17.8.
`COc1ccccc1NC(=O)c1c(NCc2ccc(C)o2)sc2c1CCCCC2` gave JMJD2A Tudor inh 45µM, BAZ2B inh inconclusive, HP1b binding inh inconclusive, G9a inh-1 1.3µM and G9a inh-2 3.6.
`COC(=O)/C=C1/SC(=NC(=O)c2ccc(OC)cc2)NC1=O` gave JMJD2A Tudor inh inactive, BAZ2B inh inconclusive, HP1b binding inh inactive, G9a inh-1 inactive[0.0925 µM] and Sfp PPTase inh inactive.
For Oc1ccc(CN2CCCc3ccccc32)c2cccnc12 the results were JMJD2A Tudor inh inconclusive, BAZ2B inh 35µM, HP1b binding inh inconclusive, G9a inh-1 1.6µM, Sfp PPTase inh inactive, JMJD2E inh 1.3µM and FDH inh inactive.
Screening COCCn1nnnc1C(c1ccc(O)c(OC)c1)N1CCc2ccccc2C1 (stereo not given) returned JMJD2A Tudor inh inconclusive, BAZ2B inh inconclusive, HP1b binding inh inconclusive, G9a inh-1 inconclusive, Sfp PPTase inh 14µM and G9a inh-2 0.71.
For CN(C)C1=NC[C@H](Cc2ccccc2)N1CCCC1CCCC1 the results were JMJD2A Tudor inh inactive, BAZ2B inh inconclusive, HP1b binding inh inactive, G9a inh-1 inconclusive and G9a inh-2 2.83.
COCCn1c(=O)c(C)nc2cnc(Nc3cccc(OC)c3)nc21 was read as G9a inh-1 inactive[0.501 µM] and Sfp PPTase inh inactive.
`CN(C)c1ccc(NC(=O)Nc2cccc(Cl)c2)cc1` gave JMJD2A Tudor inh inconclusive, BAZ2B inh 39.8µM, HP1b binding inh inactive, G9a inh-1 1.12µM, Sfp PPTase inh inactive and G9a inh-2 1.42.
For c1ccc(-c2ccc3c(c2)NCCN3)cc1 the results were JMJD2A Tudor inh 44.7µM, BAZ2B inh 56.2µM, HP1b binding inh inconclusive, G9a inh-1 inconclusive, Sfp PPTase inh inactive and G9a inh-2 0.564.
`CCn1cnc2cc(NCc3cccc(OC)c3O)ccc21` gave JMJD2A Tudor inh inactive, BAZ2B inh inconclusive, HP1b binding inh inactive, G9a inh-1 inconclusive, Sfp PPTase inh inactive and G9a inh-2 0.28.
Screening COCC(C)Nc1ncnc2c1cnn2-c1ccc(C)c(C)c1 (stereo not given) returned JMJD2A Tudor inh inactive, BAZ2B inh inactive, HP1b binding inh inactive and G9a inh-1 inactive.
Screening CC(C)C(=O)Nc1ccc(N2CCCC2)cc1 returned JMJD2A Tudor inh inconclusive, BAZ2B inh inactive, HP1b binding inh inactive, G9a inh-1 inconclusive, Sfp PPTase inh 79.4µM and G9a inh-2 1.
`CCOc1c(Cl)cc(CNc2ccc(N3CCCC3)cc2)cc1OC` gave JMJD2A Tudor inh 14.1µM, BAZ2B inh 20µM, HP1b binding inh 44.7µM, G9a inh-1 2.82µM, Sfp PPTase inh 79.4µM and G9a inh-2 6.31.
`Cc1cc(C)cc(C(=O)Nc2ccc(N3CCCC3)cc2)c1` gave JMJD2A Tudor inh inconclusive, BAZ2B inh inconclusive, HP1b binding inh inactive, G9a inh-1 inactive, Sfp PPTase inh 50.1µM and G9a inh-2 0.71.
O=C(CNC(=O)OCc1ccccc1)Nc1ccc(F)cc1 was read as JMJD2A Tudor inh inconclusive, BAZ2B inh inactive, HP1b binding inh inactive, G9a inh-1 inconclusive and G9a inh-2 inconclusive.
For Cc1cccc(NC(=O)CSc2cn(CC(=O)N3CCOCC3)c3ccccc23)c1 the results were JMJD2A Tudor inh inactive, BAZ2B inh inactive, HP1b binding inh inactive and G9a inh-1 inactive.
For c1ccc(-c2nc(-c3ccccn3)no2)cc1 the results were JMJD2A Tudor inh inactive, BAZ2B inh inactive, HP1b binding inh inactive, G9a inh-1 inactive and Sfp PPTase inh inactive.
Screening Cc1ccc(C)c2sc(N3CCN(C(=O)c4ccc([N+](=O)[O-])o4)CC3)nc12 returned JMJD2A Tudor inh inactive, BAZ2B inh inactive, HP1b binding inh inconclusive and G9a inh-1 inconclusive.
`O=c1[nH]c2ccc(NCc3ccc(OCc4ccccc4Cl)cc3)cc2[nH]1` gave JMJD2A Tudor inh inactive, BAZ2B inh inactive, HP1b binding inh inactive, G9a inh-1 inactive and Sfp PPTase inh inactive.
Screening Cc1ccc2nc(N3C(=O)C(O)=C(C(=O)c4ccc(C)o4)C3c3ccc(O)cc3)sc2c1 (stereo not given) returned JMJD2A Tudor inh inactive, BAZ2B inh inconclusive, HP1b binding inh inactive and G9a inh-1 inconclusive.
